# Source: PubChem BioAssay (Tox21)
# “And” between values parts separate entries of the source, which are not always exact repeats. Equal entries are not always repeated. Results filed as inconclusive are left out. Entries that show only a call come without a potency. Some structures have more than one record in an assay (separate samples or runs), and their calls can disagree. The source made the active and inactive calls. Unless noted, calls come from the whole dose curve; as a rule, active = well fitted curve in the direction sought with a large enough effect in the repeat runs; inconclusive = weak or mixed curves; inactive = no such curve, though single readings can be large; an effect the other way counts as inactive or inconclusive.
# Experiments:
# [1] = qHTS assay to identify small molecule agonists of the RXR signaling pathway - cell viability counter screen (AID 1159529); note: nearly all actives have a fitted effect of over 50% in size; note: potency is the fitted concentration of half-maximal effect
# Procedure, shortened: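 Counter screen: CellTiter-Glo luminescence. Cells: RXR-alpha-UAS-bla HEK 293T. Medium: 2% charcoal-stripped FBS. Treatment: 16 h, 37 C. Reagent incubation: 30 min, RT.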
# [2] = qHTS assay to identify small molecule antagonists of the estrogen related receptor (ERR) signaling pathway - cell viability counter screen (AID 1224818)
# Procedure, shortened: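 Cytotoxicity check run alongside the ERR antagonist screen: cells exposed to test compounds 17.5 h at 37 C, viability taken as CellTiter-Fluor fluorescence intensity.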
# [3] = qHTS assay to identify small molecule antagonists of the estrogen related receptor (ERR) signaling pathway (AID 1224819;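 note: luminescence from an ERR-driven luciferase reporter measured with One-Glo reagent; nearly all actives have a fitted effect of over 50% in size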)
# Procedure, shortened: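 ERR reporter cells were plated at 2,000 cells/well and left 6 h at 37 C/5% CO2 before pin-tool transfer of compounds in DMSO. After 18 h at 37 C, One-Glo was added and luminescence was read 30 min later at room temperature.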
# [4] = qHTS assay to identify small molecule agonists of the estrogen related receptor (ERR) signaling pathway (AID 1224820)
# Procedure, shortened: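 An ERR cell line provided by NTP was seeded at 2,000 cells per well and allowed to settle for 6 h before compounds in DMSO were added. After 18 h at 37 C, luciferase activity was measured by One-Glo luminescence.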
# [5] = tested on: estrogen-related receptor alpha (ERRalpha) with PGC-1alpha coactivator, human; test: qHTS assay to identify small molecule antagonists of the estrogen related receptor signaling pathway with the pleiotropic PPARgamma coactivator (PGC) (AID 1224821; calls by dose curve;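 note: lower luminescence signal means antagonism of PGC/ERR signalling; nearly all actives have a fitted effect of over 50% in size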)
# Procedure, shortened: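 A PGC/ERR cell line supplied by NTP is seeded, allowed 6 h at 37 C, and treated with test compounds in DMSO for 18 h. Signal is then measured as luciferase luminescence using One-Glo.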
# [6] = qHTS assay to identify small molecule antagonists of the estrogen related receptor signaling pathway with the pleiotropic PPARgamma coactivator (PGC) cell viability counter screen (AID 1224822)
# Procedure, shortened: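 Viable cell signal (CellTiter-Fluor, 30 min, 37 C/5% CO2) was measured in PGC/ERR cells after a 17.5 h compound incubation.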
# [7] = qHTS assay to identify small molecule agonists of the estrogen related receptor signaling pathway with the pleiotropic PPARgamma coactivator (PGC) (AID 1224823)
# Procedure, shortened: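 Compounds dissolved in DMSO are added by pin tool to PGC/ERR cells that have settled for 6 h, and incubation continues 18 h at 37 C. Reporter output is measured as One-Glo luminescence.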
# [8] = qHTS assay to identify small molecule antagonists of the estrogen related receptor (ERR) signaling pathway from Tox21 library - cell viability counter screen (AID 1224834); note: nearly all actives have a fitted effect of over 30% in size; note: potency is the fitted concentration of half-maximal effect
# Procedure, shortened: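 In this quantitative HTS format, ERR cells receive compounds in DMSO and are incubated for 17.5 h at 37 C. Live-cell protease activity is then detected with CellTiter-Fluor.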
# [9] = target: Luciferin 4-monooxygenase (Photinus pyralis) (UniProt P08659); test: qHTS assay to identify small molecule inhibitors of firefly luciferase (AID 1224835); note: nearly all actives have a fitted effect of over 25% in size; note: potency is the fitted concentration of half-maximal effect
# Procedure, shortened: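 Biochemical qHTS: compounds run as interplate titrations against purified firefly enzyme, with D-luciferin and ATP each at its KM concentration. Light output recorded by CCD imaging.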
# [10] = qHTS assay to identify small molecule agonists of the constitutive androstane receptor (CAR) signaling pathway - cell viability counter screen (AID 1224836); note: nearly all actives have a fitted effect of over 45% in size; note: potency is the fitted concentration of half-maximal effect
# Procedure, shortened: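 Double-stable HepG2 hepatoma cells (hCAR plus CYP2B6-2.2kb) are treated for 23 h at 37 C with test compounds in 15-point concentration series. PK11195 at 0.75 uM final is co-added. Cell viability is quantified by CellTiter-Fluor.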
# [11] = qHTS assay to identify small molecule antagonists of the constitutive androstane receptor (CAR) signaling pathway - cell viability counter screen (AID 1224837); note: nearly all actives have a fitted effect of over 45% in size; note: potency is the fitted concentration of half-maximal effect
# Procedure, shortened: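 In quantitative HTS format, compounds at 15 concentrations were applied to HepG2 cells double-transfected with hCAR and CYP2B6-2.2kb under 50 nM CITCO stimulation; live-cell protease activity was read after 23 hr via CellTiter-Fluor.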
# [12] = qHTS assay to identify small molecule antagonists of the estrogen related receptor signaling pathway with the pleiotropic PPARgamma coactivator (PGC) from Tox21 10K library - cell viability counter screen (AID 1224840; active = well fitted cell-killing curve with a large enough effect in the repeat runs, not every such curve was filed as active; note: nearly all actives have a fitted effect of over 40% in size; note: potency is the fitted concentration of half-maximal effect)
# Procedure, shortened: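 Viability counter screen, PGC/ERR cells: 17.5 h compound exposure at 37 C, CellTiter-Fluor fluorescence endpoint.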
# [13] = qHTS assay to identify small molecule antagonists of the estrogen related receptor signaling pathway with the pleiotropic PPARgamma coactivator (PGC) from Tox21 10K library (AID 1224841; call rule not given here; note: actives are mostly falling curves and most rising ones were filed inactive; nearly all actives have a fitted effect of over 50% in size)
# Procedure, shortened: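 In the PGC/ERR line, DMSO solutions of test chemicals are pin-delivered to 2,000 cells/well six hours after dispensing. Following eighteen hours' incubation, One-Glo reagent is added and luminescence recorded.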
# [14] = qHTS assay to identify small molecule agonists of the estrogen related receptor signaling pathway with the pleiotropic PPARgamma coactivator (PGC) from Tox21 10K library (AID 1224842); note: nearly all actives have a fitted effect of over 15% in size
# Procedure, shortened: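 PGC/ERR reporter cell line, 2,000 cells per well, incubated 6 h at 37 C before 23 nL compound in DMSO was added. After 18 h at 37 C, One-Glo luminescence read following 30 min at room temperature.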
# [15] = qHTS assay to identify small molecule antagonists of the retinoic acid receptor (RAR) signaling pathway (AID 1159552; note: nearly all actives have a fitted effect of over 50% in size; note: potency is the fitted concentration of half-maximal effect)
# Procedure, shortened: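 Antagonism of retinol-induced RARE reporter activity was measured in C3RL4 cells. Exposure to compounds and 1 uM final retinol lasted 6 hr at 37 C, with luminescence as endpoint.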
# [16] = qHTS assay to identify small molecule agonists of the retinoic acid receptor (RAR) signaling pathway (AID 1159553); conditions: C3RL4 RARE luciferase reporter, agonist, 6 h; activation: at 73.3 µM (top of the series) unless noted; note: potency is the fitted concentration of half-maximal effect
# Procedure, shortened: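 Compounds dissolved in DMSO were pinned onto C3RL4 cells seeded the previous day, and plates were held 6 hr at 37 C. RARE-driven luciferase output was then read by luminescence.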
# [17] = target: Nuclear receptor subfamily 1 group I member 3 (Homo sapiens) (UniProt Q14994); test: qHTS assay to identify small molecule antagonists of the constitutive androstane receptor (CAR) signaling pathway (AID 1224838); note: nearly all actives have a fitted effect of over 40% in size; note: potency is the fitted concentration of half-maximal effect
# Procedure, shortened: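 CITCO-stimulated (50 nM final) HepG2 cells stably transfected with hCAR and CYP2B6-2.2kb luciferase were exposed to compounds at 15 concentrations for 24 h at 37 C/5% CO2. A luciferase reagent was added and luminescence recorded after 30 min.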
# [18] = target: Nuclear receptor subfamily 1 group I member 3 (Homo sapiens) (UniProt Q14994); test: qHTS assay to identify small molecule agonists of the constitutive androstane receptor (CAR) signaling pathway (AID 1224839); note: nearly all actives have a fitted effect of over 15% in size; note: potency is the fitted concentration of half-maximal effect;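 for activation: HepG2 cells stably carrying human CAR and a CYP2B6 luciferase reporter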
# Procedure, shortened: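 Readout: firefly luciferase luminescence via ONE-Glo. System: HepG2 double-stable for hCAR and CYP2B6-2.2kb. Conditions: 15-point compound titration, PK11195 at 0.75 uM final, 24 h incubation.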
# [19] = target: Thyrotropin receptor (Homo sapiens) (UniProt P16473); test: qHTS assay to identify small molecule agonists of the thyroid stimulating hormone receptor (TSHR) signaling pathway (AID 1224843; calls by dose curve; note: nearly all actives have a fitted effect of over 45% in size; note: potency is the fitted concentration of half-maximal effect)
# Procedure, shortened: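 Agonist-mode screen: TSHR HEK293 cells received test chemicals for half an hour at room temperature, then HTRF cAMP detection reagents for one hour prior to fluorescence measurement. Each chemical ran as a 15-concentration series, triplicated.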
# Nuclear receptor subfamily 1 group I member 3 (Homo sapiens), sequence (Q14994 whole entry, looked up): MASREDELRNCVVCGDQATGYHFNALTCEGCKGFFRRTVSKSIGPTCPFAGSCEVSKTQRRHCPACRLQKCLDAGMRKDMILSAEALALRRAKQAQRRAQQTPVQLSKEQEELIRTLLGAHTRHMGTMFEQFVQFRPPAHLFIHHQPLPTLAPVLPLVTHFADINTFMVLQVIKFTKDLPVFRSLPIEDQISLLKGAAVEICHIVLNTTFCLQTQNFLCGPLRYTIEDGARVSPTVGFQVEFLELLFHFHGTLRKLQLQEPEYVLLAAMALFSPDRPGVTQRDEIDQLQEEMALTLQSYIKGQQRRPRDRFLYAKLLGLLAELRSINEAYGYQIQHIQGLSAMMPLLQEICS
# Luciferin 4-monooxygenase (Photinus pyralis), sequence (P08659 whole entry, looked up): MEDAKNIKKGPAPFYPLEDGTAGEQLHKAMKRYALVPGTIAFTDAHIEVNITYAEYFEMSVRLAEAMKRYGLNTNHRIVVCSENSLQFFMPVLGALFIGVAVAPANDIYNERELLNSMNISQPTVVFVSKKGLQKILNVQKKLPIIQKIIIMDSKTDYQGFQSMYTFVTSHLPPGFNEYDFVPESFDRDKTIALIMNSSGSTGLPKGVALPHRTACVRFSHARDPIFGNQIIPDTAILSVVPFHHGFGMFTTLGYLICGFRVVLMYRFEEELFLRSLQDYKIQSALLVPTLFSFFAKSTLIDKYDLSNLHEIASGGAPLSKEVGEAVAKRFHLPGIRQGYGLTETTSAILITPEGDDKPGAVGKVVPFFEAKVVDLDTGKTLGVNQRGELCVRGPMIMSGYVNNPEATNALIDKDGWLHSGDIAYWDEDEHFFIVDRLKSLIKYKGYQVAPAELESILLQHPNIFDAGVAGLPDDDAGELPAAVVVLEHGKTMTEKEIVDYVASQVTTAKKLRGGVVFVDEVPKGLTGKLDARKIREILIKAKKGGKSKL
# Thyrotropin receptor (Homo sapiens), sequence (P16473 whole entry, looked up): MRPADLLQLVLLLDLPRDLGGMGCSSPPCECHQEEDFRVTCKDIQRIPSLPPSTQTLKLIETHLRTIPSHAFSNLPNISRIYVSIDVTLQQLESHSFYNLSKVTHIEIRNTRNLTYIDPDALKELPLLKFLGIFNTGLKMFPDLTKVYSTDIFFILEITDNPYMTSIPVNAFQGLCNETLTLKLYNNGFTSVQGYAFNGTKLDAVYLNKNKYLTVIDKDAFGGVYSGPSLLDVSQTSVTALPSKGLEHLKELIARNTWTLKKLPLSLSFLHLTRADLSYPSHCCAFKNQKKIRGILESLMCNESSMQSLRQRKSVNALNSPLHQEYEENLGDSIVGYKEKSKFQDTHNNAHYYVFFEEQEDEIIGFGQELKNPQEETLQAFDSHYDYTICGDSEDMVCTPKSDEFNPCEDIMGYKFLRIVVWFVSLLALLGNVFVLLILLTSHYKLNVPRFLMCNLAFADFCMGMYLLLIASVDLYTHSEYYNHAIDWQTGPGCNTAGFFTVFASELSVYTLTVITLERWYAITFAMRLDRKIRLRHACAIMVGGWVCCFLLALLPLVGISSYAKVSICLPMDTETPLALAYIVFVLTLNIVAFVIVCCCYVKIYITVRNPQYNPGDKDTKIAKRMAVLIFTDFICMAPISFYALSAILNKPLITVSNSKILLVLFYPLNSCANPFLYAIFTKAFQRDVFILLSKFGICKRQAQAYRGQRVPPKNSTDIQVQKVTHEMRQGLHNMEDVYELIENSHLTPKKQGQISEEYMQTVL
smiles,measurement,setting,value
CCC1(c2ccc(N)cc2)CCC(=O)NC1=O (stereo not given),Potency,[1],inactive
same,outcome,[2],inactive
same,Potency,[3],inactive
same,outcome,[4],inactive
same,Potency,[5],inactive
same,Potency,[6],inactive
same,outcome,[7],inactive
same,Potency,[8],inactive
same,Potency,[9],inactive
same,Potency,[10],inactive
same,Potency,[11],inactive
same,Potency,[12],inactive
same,Potency,[13],inactive
same,Potency,[14],inactive
Cc1ccc(N=CN(C)C=Nc2ccc(C)cc2C)c(C)c1,Potency,[1],43.8 µM (active) and 43.6 µM (active) and inactive
same,Potency,[15],inactive
same,Potency,[16],inactive
same,Potency,[8],inactive
same,Potency,[9],inactive
same,Potency,[10],inactive
same,Potency,[11],inactive
same,Potency,[17],inactive
same,Potency,[18],inactive
same,Potency,[19],inactive
N#CCCCCC#N,Potency,[1],inactive
same,Potency,[8],inactive
same,Potency,[9],inactive
same,Potency,[11],inactive
same,Potency,[17],inactive
same,Potency,[18],inactive
same,Potency,[12],inactive
same,Potency,[13],inactive
same,Potency,[14],inactive
same,Potency,[19],inactive
N#Cc1c(Cl)c(Cl)c(Cl)c(C#N)c1Cl,Potency,[1],6.05 µM (active) and 4.9 µM (active)
same,Potency,[15],3 µM (active) and 3.06 µM (active)
same,Potency,[16],847 nM (active) and 486 nM (active)
same,Potency,[8],7.55 µM (active) and 21.7 µM (active)
same,Potency,[9],inactive
same,Potency,[10],26.8 µM (active) and 24.3 µM (active)
same,Potency,[11],15.1 µM (active) and 9.69 µM (active)
same,Potency,[17],5.34 µM (active) and 4.33 µM (active)
same,Potency,[18],inactive
same,Potency,[19],2.68 µM (active) and 3.86 µM (active)
CCOP(=S)(OCC)OP(=S)(OCC)OCC,Potency,[1],inactive
same,Potency,[15],inactive
same,Potency,[16],inactive
same,Potency,[8],inactive
same,Potency,[10],inactive
same,Potency,[11],inactive
same,Potency,[17],inactive
same,Potency,[18],inactive
same,Potency,[12],inactive
same,Potency,[13],inactive
same,Potency,[14],inactive
same,Potency,[19],inactive
CN(C)c1ccccc1,Potency,[1],inactive
same,Potency,[15],inactive
same,Potency,[16],inactive
same,Potency,[8],inactive
same,Potency,[9],inactive
same,Potency,[10],inactive
same,Potency,[11],inactive
same,Potency,[12],inactive
same,Potency,[13],inactive
same,Potency,[14],inactive
same,Potency,[19],inactive
CCOP(=S)(OCC)SCSC(C)(C)C,Potency,[1],inactive
same,Potency,[8],inactive
same,Potency,[9],inactive
same,Potency,[11],inactive
same,Potency,[17],inactive
same,Potency,[18],inactive
same,Potency,[12],inactive
same,Potency,[19],inactive
CC(C)=CC1C(C(=O)OCN2C(=O)C3=C(CCCC3)C2=O)C1(C)C (stereo not given),Potency,[8],inactive
same,Potency,[9],inactive
same,Potency,[11],inactive
same,Potency,[12],inactive
same,Potency,[14],inactive
Nc1ccc([N+](=O)[O-])cc1N,Potency,[1],inactive
same,Potency,[15],13.7 µM (active) and inactive
same,Potency,[16],68.5 µM (active) and 68.6 µM (active)
same,Potency,[8],48.5 µM (active) and 24.3 µM (active)
same,Potency,[9],79.6 µM (active)
same,Potency,[11],61.1 µM (active) and 27.3 µM (active)
same,Potency,[12],43.2 µM (active)
same,Potency,[13],inactive
same,Potency,[14],inactive
Cc1cc(Cl)ccc1N=CN(C)C,Potency,[1],inactive
same,Potency,[8],inactive
same,Potency,[9],inactive
same,Potency,[10],inactive
same,Potency,[11],inactive
same,Potency,[13],inactive
same,Potency,[14],inactive
same,Potency,[19],inactive
O=[N+]([O-])c1ccc(Nc2ccccc2)cc1,Potency,[15],inactive
same,Potency,[16],inactive
same,Potency,[8],27.5 µM (active) and 30.6 µM (active)
same,Potency,[9],inactive
same,Potency,[10],48.9 µM (active)
same,Potency,[11],30.9 µM (active)
same,Potency,[17],inactive
same,Potency,[18],inactive
same,Potency,[13],inactive
same,Potency,[14],inactive
same,Potency,[19],inactive
CC(C)=CC1C(C(=O)OCc2cccc(Oc3ccccc3)c2)C1(C)C (stereo not given),Potency,[1],inactive
same,Potency,[15],inactive
same,Potency,[16],inactive
same,Potency,[8],inactive
same,Potency,[9],inactive
same,Potency,[11],inactive
same,Potency,[17],inactive
same,Potency,[18],4.86 µM (active) and 6.68 µM (active)
same,Potency,[12],inactive
same,Potency,[13],inactive
same,Potency,[14],inactive
same,Potency,[19],inactive
CCOP(=O)(O)OCC (tested in a mixture with another compound),Potency,[1],inactive and 17.2 µM (active)
same,Potency,[8],inactive and 54 µM (active)
same,Potency,[9],inactive
same,Potency,[12],inactive and 60.6 µM (active)
CC[n+]1c(-c2ccccc2)c2cc(N)ccc2c2ccc(N)cc21,Potency,[1],inactive
same,Potency,[8],24.2 µM (active) and 6.68 µM (active)
same,Potency,[9],inactive
same,Potency,[11],30.5 µM (active)
same,Potency,[17],21.6 µM (active) and 13.3 µM (active)
same,Potency,[18],inactive
same,Potency,[12],24.2 µM (active)
O=[N+]([O-])c1ccc(Cl)c([N+](=O)[O-])c1,Potency,[1],24.9 µM (active) and 24.5 µM (active)
same,Potency,[15],13.9 µM (active) and 12.2 µM (active)
same,Potency,[8],24.7 µM (active) and 38.6 µM (active)
same,Potency,[9],inactive
same,Potency,[11],22 µM (active) and 17.2 µM (active)
same,Potency,[17],19.6 µM (active) and 15.4 µM (active)
same,Potency,[18],inactive
same,Potency,[12],49.3 µM (active) and 27.3 µM (active)
same,Potency,[14],inactive
C[N+](C)(C)CC(=O)[O-],Potency,[1],inactive
same,Potency,[8],inactive
same,Potency,[9],inactive
same,Potency,[11],inactive
same,Potency,[12],inactive
CC(C)(C#N)N=NC(C)(C)C#N,Potency,[1],inactive
same,Potency,[15],inactive
same,Potency,[16],inactive
same,Potency,[8],inactive
same,Potency,[9],inactive
same,Potency,[10],inactive
same,Potency,[11],inactive
same,Potency,[17],inactive
same,Potency,[18],inactive
same,Potency,[19],inactive
